# In paper PMC11006913:
# Residue numbers refer to the chain shown, from its start.
# Legend:
# Assay in all cases: PBM; 200 nM protein, PBS
# Conditions in all cases: dsDNA, one strand shown
# NKX2-6 [1] = molecular target: T1, NKX2-6 (Homo sapiens, UniProt A6NCS4 118-204)
# T1 sequence: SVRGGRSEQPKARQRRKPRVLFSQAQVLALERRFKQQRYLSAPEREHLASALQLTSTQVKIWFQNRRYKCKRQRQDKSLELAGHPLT
# NKX2-6 [2] = molecular target: T2, NKX2-6 (Homo sapiens, UniProt A6NCS4 118-204, R150C)
# T2 sequence: T1 sequence with R33C
# HOXC10 [3] = molecular target: HOXC10 (Homo sapiens, UniProt Q9NYD6 254-340, K271E)
# NKX3-2 [4] = molecular target: NKX3-2 (Homo sapiens, UniProt P78367 192-278, P234S)
# NKX3-2 [5] = molecular target: NKX3-2 (Homo sapiens, UniProt P78367 192-278)
# SIX6 [6] = molecular target: T3, SIX6 (Homo sapiens, UniProt O95475 114-200, L167I)
# T3 sequence: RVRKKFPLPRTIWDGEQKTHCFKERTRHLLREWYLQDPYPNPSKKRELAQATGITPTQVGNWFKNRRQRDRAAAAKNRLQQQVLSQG
# SIX6 [7] = molecular target: T4, SIX6 (Homo sapiens, UniProt O95475 114-200, L143V)
# T4 sequence: T3 sequence with L30V, I54L
# SIX6 [8] = molecular target: T5, SIX6 (Homo sapiens, UniProt O95475 114-200, T165P)
# T5 sequence: T3 sequence with T52P, I54L
# SIX6 [9] = molecular target: T6, SIX6 (Homo sapiens, UniProt O95475 114-200, L167M)
# T6 sequence: T3 sequence with I54M
# SIX6 [10] = molecular target: T7, SIX6 (Homo sapiens, UniProt O95475 114-200, L143M)
# T7 sequence: T3 sequence with L30M, I54L
# SIX6 [11] = molecular target: T8, SIX6 (Homo sapiens, UniProt O95475 114-200, T165G)
# T8 sequence: T3 sequence with T52G, I54L
# SIX6 [12] = molecular target: T9, SIX6 (Homo sapiens, UniProt O95475 114-200, T139Q)
# T9 sequence: T3 sequence with T26Q, I54L
# SIX6 [13] = molecular target: T10, SIX6 (Homo sapiens, UniProt O95475 114-200, L167V)
# T10 sequence: T3 sequence with I54V
# SIX6 [14] = molecular target: T11, SIX6 (Homo sapiens, UniProt O95475 114-200, T165I)
# T11 sequence: T3 sequence with T52I, I54L
# CRX [15] = molecular target: CRX (Homo sapiens, UniProt O43186 26-111)
# CRX [16] = molecular target: CRX (Homo sapiens, UniProt O43186 26-111, E42D)
# CRX [17] = molecular target: CRX (Homo sapiens, UniProt O43186 26-111, R41L)
# HOXC10 [18] = molecular target: HOXC10 (Homo sapiens, UniProt Q9NYD6 254-340)
# HOXD13 [19] = molecular target: HOXD13 (Homo sapiens, UniProt P35453 263-343)
# HOXD13 [20] = molecular target: HOXD13 (Homo sapiens, UniProt P35453 263-343, T313A)
# HOXD13 (Homo sapiens, UniProt P35453 263-343, T313A), sequence (P35453 263-343 T313A): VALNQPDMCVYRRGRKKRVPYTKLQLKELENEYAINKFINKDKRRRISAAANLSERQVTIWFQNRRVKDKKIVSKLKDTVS
# NKX3-2 (Homo sapiens, UniProt P78367 192-278, P234S), sequence (P78367 192-278 P234S): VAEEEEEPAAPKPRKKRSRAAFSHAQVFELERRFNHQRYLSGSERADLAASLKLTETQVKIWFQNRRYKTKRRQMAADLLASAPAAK
# NKX3-2 (Homo sapiens, UniProt P78367 192-278), sequence (P78367 192-278): as the sequence (P78367 192-278 P234S) above, with S43P counted along it
# CRX (Homo sapiens, UniProt O43186 26-111), sequence (O43186 26-111): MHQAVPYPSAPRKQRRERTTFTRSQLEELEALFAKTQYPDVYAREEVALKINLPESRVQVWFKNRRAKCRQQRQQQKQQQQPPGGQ
# CRX (Homo sapiens, UniProt O43186 26-111, E42D), sequence (O43186 26-111 E42D): as the sequence (O43186 26-111) above, with E17D counted along it
# CRX (Homo sapiens, UniProt O43186 26-111, R41L), sequence (O43186 26-111 R41L): as the sequence (O43186 26-111) above, with R16L counted along it
# HOXC10 (Homo sapiens, UniProt Q9NYD6 254-340, K271E), sequence (Q9NYD6 254-340 K271E): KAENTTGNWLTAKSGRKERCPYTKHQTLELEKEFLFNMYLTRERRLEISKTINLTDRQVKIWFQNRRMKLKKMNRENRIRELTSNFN
# HOXD13 (Homo sapiens, UniProt P35453 263-343), sequence (P35453 263-343): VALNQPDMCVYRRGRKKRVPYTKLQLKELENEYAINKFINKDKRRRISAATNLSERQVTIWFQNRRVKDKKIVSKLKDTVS
# HOXC10 (Homo sapiens, UniProt Q9NYD6 254-340), sequence (Q9NYD6 254-340): as the sequence (Q9NYD6 254-340 K271E) above, with E18K counted along it
sequence,measurement,setting,value
AATTAGTG,binding signal,NKX2-6 [1],"11.9 upbm affinity estimate (log intensity, higher = more binding, comparable within an allelic series)"
CCGAGCGG,binding signal,NKX2-6 [2],"9.43 upbm affinity estimate (log intensity, higher = more binding, comparable within an allelic series)"
AATTAAAT,binding signal,HOXC10 [3],"11.9 upbm affinity estimate (log intensity, higher = more binding, comparable within an allelic series)"
CCCAGGCG,binding signal,NKX3-2 [4],"10.6 upbm affinity estimate (log intensity, higher = more binding, comparable within an allelic series)"
same,binding signal,NKX3-2 [5],"10.6 upbm affinity estimate (log intensity, higher = more binding, comparable within an allelic series)"
CTTGCGGC,binding signal,NKX3-2 [4],"10.7 upbm affinity estimate (log intensity, higher = more binding, comparable within an allelic series)"
same,binding signal,NKX3-2 [5],"10.6 upbm affinity estimate (log intensity, higher = more binding, comparable within an allelic series)"
GGAGCGCA,binding signal,SIX6 [6],"8.88 upbm affinity estimate (log intensity, higher = more binding, comparable within an allelic series)"
same,binding signal,SIX6 [7],"8.9 upbm affinity estimate (log intensity, higher = more binding, comparable within an allelic series)"
same,binding signal,SIX6 [8],"8.9 upbm affinity estimate (log intensity, higher = more binding, comparable within an allelic series)"
same,binding signal,SIX6 [9],"8.87 upbm affinity estimate (log intensity, higher = more binding, comparable within an allelic series)"
same,binding signal,SIX6 [10],"8.97 upbm affinity estimate (log intensity, higher = more binding, comparable within an allelic series)"
same,binding signal,SIX6 [11],"8.87 upbm affinity estimate (log intensity, higher = more binding, comparable within an allelic series)"
same,binding signal,SIX6 [12],"8.78 upbm affinity estimate (log intensity, higher = more binding, comparable within an allelic series)"
same,binding signal,SIX6 [13],"8.93 upbm affinity estimate (log intensity, higher = more binding, comparable within an allelic series)"
same,binding signal,SIX6 [14],"8.91 upbm affinity estimate (log intensity, higher = more binding, comparable within an allelic series)"
GAGGGGGC,binding signal,CRX [15],"8.07 upbm affinity estimate (log intensity, higher = more binding, comparable within an allelic series)"
same,binding signal,CRX [16],"8.05 upbm affinity estimate (log intensity, higher = more binding, comparable within an allelic series)"
same,binding signal,CRX [17],"8.14 upbm affinity estimate (log intensity, higher = more binding, comparable within an allelic series)"
GACAATTA,binding signal,NKX2-6 [2],"11 upbm affinity estimate (log intensity, higher = more binding, comparable within an allelic series)"
GCAGGCGC,binding signal,HOXC10 [18],"9.86 upbm affinity estimate (log intensity, higher = more binding, comparable within an allelic series)"
same,binding signal,NKX2-6 [2],"9.36 upbm affinity estimate (log intensity, higher = more binding, comparable within an allelic series)"
same,binding signal,HOXC10 [3],"9.87 upbm affinity estimate (log intensity, higher = more binding, comparable within an allelic series)"
AGAGCGCG,binding signal,CRX [15],"8.2 upbm affinity estimate (log intensity, higher = more binding, comparable within an allelic series)"
same,binding signal,CRX [16],"8.22 upbm affinity estimate (log intensity, higher = more binding, comparable within an allelic series)"
same,binding signal,CRX [17],"8.22 upbm affinity estimate (log intensity, higher = more binding, comparable within an allelic series)"
CCGCCCCC,binding signal,NKX3-2 [4],"10.4 upbm affinity estimate (log intensity, higher = more binding, comparable within an allelic series)"
same,binding signal,NKX3-2 [5],"10.4 upbm affinity estimate (log intensity, higher = more binding, comparable within an allelic series)"
GCCCCCCA,binding signal,HOXD13 [19],"9.22 upbm affinity estimate (log intensity, higher = more binding, comparable within an allelic series)"
same,binding signal,HOXD13 [20],"9.24 upbm affinity estimate (log intensity, higher = more binding, comparable within an allelic series)"
CGCGTAGC,binding signal,SIX6 [6],"9.05 upbm affinity estimate (log intensity, higher = more binding, comparable within an allelic series)"
same,binding signal,SIX6 [7],"8.9 upbm affinity estimate (log intensity, higher = more binding, comparable within an allelic series)"
same,binding signal,SIX6 [8],"9.03 upbm affinity estimate (log intensity, higher = more binding, comparable within an allelic series)"
same,binding signal,SIX6 [9],"8.94 upbm affinity estimate (log intensity, higher = more binding, comparable within an allelic series)"
same,binding signal,SIX6 [10],"8.94 upbm affinity estimate (log intensity, higher = more binding, comparable within an allelic series)"
same,binding signal,SIX6 [11],"9.13 upbm affinity estimate (log intensity, higher = more binding, comparable within an allelic series)"
same,binding signal,SIX6 [12],"9.19 upbm affinity estimate (log intensity, higher = more binding, comparable within an allelic series)"
same,binding signal,SIX6 [13],"8.99 upbm affinity estimate (log intensity, higher = more binding, comparable within an allelic series)"
same,binding signal,SIX6 [14],"8.98 upbm affinity estimate (log intensity, higher = more binding, comparable within an allelic series)"
GTCCTGCA,binding signal,NKX2-6 [1],"9.59 upbm affinity estimate (log intensity, higher = more binding, comparable within an allelic series)"
GCCGTCGC,binding signal,CRX [15],"8.32 upbm affinity estimate (log intensity, higher = more binding, comparable within an allelic series)"
same,binding signal,CRX [16],"8.21 upbm affinity estimate (log intensity, higher = more binding, comparable within an allelic series)"
same,binding signal,CRX [17],"8.17 upbm affinity estimate (log intensity, higher = more binding, comparable within an allelic series)"
GCCAGACC,binding signal,SIX6 [6],"9.01 upbm affinity estimate (log intensity, higher = more binding, comparable within an allelic series)"
same,binding signal,SIX6 [7],"8.79 upbm affinity estimate (log intensity, higher = more binding, comparable within an allelic series)"
same,binding signal,SIX6 [8],"8.91 upbm affinity estimate (log intensity, higher = more binding, comparable within an allelic series)"
same,binding signal,SIX6 [9],"9.01 upbm affinity estimate (log intensity, higher = more binding, comparable within an allelic series)"
same,binding signal,SIX6 [10],"8.95 upbm affinity estimate (log intensity, higher = more binding, comparable within an allelic series)"
same,binding signal,SIX6 [11],"9.08 upbm affinity estimate (log intensity, higher = more binding, comparable within an allelic series)"
same,binding signal,SIX6 [12],"9.06 upbm affinity estimate (log intensity, higher = more binding, comparable within an allelic series)"
same,binding signal,SIX6 [13],"8.94 upbm affinity estimate (log intensity, higher = more binding, comparable within an allelic series)"
same,binding signal,SIX6 [14],"8.93 upbm affinity estimate (log intensity, higher = more binding, comparable within an allelic series)"
CAGGCGCC,binding signal,SIX6 [6],"8.87 upbm affinity estimate (log intensity, higher = more binding, comparable within an allelic series)"
same,binding signal,SIX6 [7],"8.82 upbm affinity estimate (log intensity, higher = more binding, comparable within an allelic series)"
same,binding signal,SIX6 [8],"8.98 upbm affinity estimate (log intensity, higher = more binding, comparable within an allelic series)"
same,binding signal,SIX6 [9],"8.93 upbm affinity estimate (log intensity, higher = more binding, comparable within an allelic series)"
same,binding signal,SIX6 [10],"8.82 upbm affinity estimate (log intensity, higher = more binding, comparable within an allelic series)"
same,binding signal,SIX6 [11],"8.8 upbm affinity estimate (log intensity, higher = more binding, comparable within an allelic series)"
same,binding signal,SIX6 [12],"8.84 upbm affinity estimate (log intensity, higher = more binding, comparable within an allelic series)"
same,binding signal,SIX6 [13],"8.89 upbm affinity estimate (log intensity, higher = more binding, comparable within an allelic series)"
same,binding signal,SIX6 [14],"8.87 upbm affinity estimate (log intensity, higher = more binding, comparable within an allelic series)"
